# The list is not random: actives were taken first. Their share in the collection is about 3.3%.
# eIF4E-4G inh: eIF4E–eIF4G protein interaction inhibitors, primary screen, biochemical, uHTS, TR-FRET, eIF4GI fragment | Eukaryotic translation initiation factor 4E (Mus musculus) + Eukaryotic translation … | TR-FRET eIF4E-eIF4GI(517-606) binding, 2 h | inhibition, % at 21.7 µM | 220,000 compounds, 0.37% hits;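 further: 0% = full FRET control wells and 100% = background wells lacking eIF4GI fragment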
# Bim-Mcl-1: inhibitors of Bim peptide binding to Mcl-1, primary screen, biochemical, bead-based flow cytometry, multiplex. Bim peptide-Mcl-1 binding. inhibition, % at 10 µM. 190,000 compounds, 0.1% hits. AID 1009, 2008; in the data active means inhibition above about 40%;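 further: 0% = no compound tracer wells and 100% = peptide blocker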
# Target sequence (Q07820 whole entry, looked up): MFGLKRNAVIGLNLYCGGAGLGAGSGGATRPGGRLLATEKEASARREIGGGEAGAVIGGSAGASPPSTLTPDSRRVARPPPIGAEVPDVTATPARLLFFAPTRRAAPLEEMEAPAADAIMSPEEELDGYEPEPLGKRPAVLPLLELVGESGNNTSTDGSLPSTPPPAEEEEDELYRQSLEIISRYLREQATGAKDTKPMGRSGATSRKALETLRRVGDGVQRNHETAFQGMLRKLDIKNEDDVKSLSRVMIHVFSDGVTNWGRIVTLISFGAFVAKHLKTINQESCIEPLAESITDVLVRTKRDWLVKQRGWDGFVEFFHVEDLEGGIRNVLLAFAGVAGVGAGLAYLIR
# Mcl1-Noxa inh: Mcl-1/Noxa binding inhibitors, primary screen, biochemical, TR-FRET, 1536-well; inhibition, % at 21.7 µM; TR-FRET Mcl-1/Noxa peptide binding, 2 h; 220,000 compounds, 1.5% hits; Induced myeloid leukemia cell differentiation protein Mcl-1 (Homo sapiens), Q07820;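 active means compounds that cut the protein-peptide binding signal by more than 50% relative to plate controls in a single-dose test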;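 further: His-tagged Mcl-1 with rhodamine Noxa BH3 peptide and terbium anti-His antibody; 0% = Mcl-1 plus Noxa peptide wells and 100% = peptide-only wells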
# 14-3-3 Bad inh: inhibitors of 14-3-3 zeta/Bad binding, primary screen, biochemical, TR-FRET, bovine 14-3-3 zeta; inhibition, % at 21.7 µM; TR-FRET 14-3-3zeta/Dy647-pBad peptide displacement, 1 h; 14-3-3 protein zeta/delta (Bos taurus), P63103; 220,000 compounds, 0.71% hits;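 active means inhibition above about 70%, limit read from the data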;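 further: 0% = full 14-3-3 plus peptide FRET controls and 100% = background without 14-3-3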
# Target sequence (P63103 whole entry, looked up): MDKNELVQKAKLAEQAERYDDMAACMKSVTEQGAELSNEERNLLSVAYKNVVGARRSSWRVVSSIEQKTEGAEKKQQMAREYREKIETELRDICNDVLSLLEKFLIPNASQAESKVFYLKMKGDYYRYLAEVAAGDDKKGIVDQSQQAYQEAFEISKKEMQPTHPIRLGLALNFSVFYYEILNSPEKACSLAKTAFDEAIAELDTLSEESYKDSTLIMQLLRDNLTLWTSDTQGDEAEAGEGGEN
# p47phox inh: p47phox/p22phox peptide binding inhibitors, primary screen, biochemical, uHTS, NADPH oxidase regulatory subunit | Neutrophil cytosol factor 1 (Homo sapiens), P14598 | fluorescence polarization, 2 h | inhibition, % at 24.7 µM | 220,000 compounds, 0.53% hits | AID 1274, 2008;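 further: 0% = p47phox with labelled peptide and 100% = labelled peptide alone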
# Mcl1 Bid PPI: Mcl-1/Bid binding inhibitors, primary screen, biochemical, TR-FRET, 1536-well. Induced myeloid leukemia cell differentiation protein Mcl-1 (Homo sapiens), Q07820. 220,000 compounds, 0.97% hits. inhibition, % at 21.7 µM. TR-FRET Mcl-1/Bid-Dy647 peptide binding;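 active means compounds that cut the binding signal by more than half at the single screening dose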;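 further: His-tagged Mcl-1 with europium anti-His antibody binding Bid BH3 peptide; 0% = Mcl-1 plus peptide wells and 100% = peptide-only wells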
# * = called active by the depositor; / = no result given; [ ] = another dose, or the depositor's remark.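 How the source made its calls, unless noted: active means inhibition above about 30% (limit read from the data); inactive means the rest.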
SMILES,eIF4E-4G inh,Bim-Mcl-1,Mcl1-Noxa inh,14-3-3 Bad inh,p47phox inh,Mcl1 Bid PPI
Cc1csc(NC(=O)CSc2nnc(NC(=O)COc3ccccc3)s2)n1,-4.1,-3.0,14.7,-4.7,-11.8,-14.4
CCCN(CCC)CCNC(=S)Nc1ccc2nc3n(c(=O)c2c1)CCCCC3,0.7,-3.0,17.6,-12.0,-3.3,-46.2
Cc1nnc2c3ccccc3c(Cl)nn12,2.9,3.0,-14.6,6.3,-3.2,-29.7
COc1ccc(C2CCCN2C(=S)Nc2cccc(Cl)c2C)cc1OC (centres undefined),2.7,-3.0,7.0,-4.4,2.9,-45.9
Cc1ccc(S(=O)(=O)Nc2ccccc2C(=O)NCc2cccnc2)cc1,2.4,0.0,66.1*,10.0,0.6,12.2
Cc1cc(NS(=O)(=O)c2ccc(Nc3nc(-c4sc(NC(=O)c5ccccc5)nc4C)cs3)cc2)no1,-4.1,1.0,116.5*,7.4,-60.6,-27.2
Cc1cc(C)c2cc3c(N)c(C(=O)Nc4c(C)[nH]c(=O)[nH]c4=O)sc3nc2c1,2.3,-24.0,54.4*,33.4,-51.3,-27.5
Cc1ccccc1C(=O)NC(=S)Nc1sc2c(c1C#N)CCCC2,-6.4,-3.0,6.4,-2.6,8.3,93.3*
COc1ccc(OCc2nnc(SC(C)C(=O)Nc3nccs3)n2-c2ccccc2)cc1 (centres undefined),2.8,-1.0,12.2,-0.3,36.0*,-4.6
CC(C)(C)N=C1C([N+](=O)[O-])=CC=C2C1=NC1(CCCCC1)N2O,6.2,-3.0,3.9,-10.2,-4.3,-7.7
COc1cc2c(cc1OC)C(C)N(C(=S)NC(=O)c1ccccc1)CC2 (centres undefined),2.9,0.0,18.4,-9.3,-6.8,-75.4
Cc1ccc(-n2nc3ccc(NC(=O)C(C)C)cc3n2)cc1,2.0,1.0,-1.8,19.7,-0.9,-30.8
Cc1cc(=O)c2ccc(C(F)(F)F)cc2[nH]1,0.5,/,29.8,56.6,-6.6,82.7*
O=C1c2ccccc2C(=O)N1CCCCN(C(=O)c1cccc([N+](=O)[O-])c1)c1ccc(Cl)cc1,-0.8,-1.0,0.5,54.3,-1.7,53.8*
Cc1cc(C)n(CC2CC(=O)N(c3ccc(Cl)cc3)C2=O)n1 (centres undefined),0.7,/,6.8,-5.4,23.1,-0.9
COc1ccc(/C=N/N(C(C)=O)c2nc(-c3ccc(C)cc3)cs2)cc1,1.5,-7.0,-3.7,54.2,-64.7,-14.6
CCSC1=NC2(CCCCC2)Nc2sc3c(c21)CCCC3,-1.6,3.0,19.6,15.6,7.4,74.4*
CC(C)n1c(=S)[nH]c2scc(-c3cccs3)c2c1=O,41.9*,/,73.1*,0.6,1.6,-17.0
COc1cccc(COCC(O)Cn2cnc3cc(C)c(C)cc32)c1 (centres undefined),-3.6,0.0,24.7,8.0,2.8,24.8
O=C(CSc1ccc(C(F)(F)F)cc1[N+](=O)[O-])Nc1ccc2ccccc2c1,8.3,-2.0,0.4,0.9,-0.9,0.8
C/C(=N\NC(=O)Cn1nc(C)c([N+](=O)[O-])c1C)c1ccc(Cl)s1,3.2,/,20.6,0.5,-2.7,-21.3
CCOc1ccc(Nc2nc(CC(=O)OC)cc(=O)[nH]2)cc1,5.4,0.0,-9.4,89.4*,-10.6,-12.6
C=C(C(=O)c1ccccc1)C(C(=C)C(=O)c1ccccc1)c1ccc(OC)cc1,1.5,/,6.5,9.0,-3.5,69.1*
Cc1ccc(SCc2cc(=O)n3ccsc3n2)c(C)c1,-0.1,-4.0,14.9,2.8,-4.4,-6.0
CC(C)(C)c1ccc(SCCc2cccnc2)cc1,5.0,/,-5.7,-3.8,2.8,-11.4
SMILES,eIF4E-4G inh,Bim-Mcl-1,Mcl1-Noxa inh,14-3-3 Bad inh,p47phox inh,Mcl1 Bid PPI
Cc1n[nH]c(=O)nc1NCc1ccccc1,0.8,-7.0,5.0,-3.3,-10.9,-18.5
Cc1cccc(NC(=O)Cn2cnc3ccccc3c2=O)c1C,3.2,2.0,1.6,92.4*,-2.8,-6.4
CCOC(=O)Cc1ccc(NCc2ccc(Cl)cc2)cc1,-1.4,-6.0,9.2,-0.7,-7.7,-41.9
O=C(CC(C(=O)O)c1c[nH]c2ccccc12)c1ccccc1 (centres undefined),4.8,-2.0,21.5,2.2,0.5,81.7*
CCN1CCN(c2nc(S(=O)(=O)c3ccc(C)cc3)c(Cl)s2)CC1,-6.3,-1.0,-8.9,-1.7,2.2,0.3
O=[N+]([O-])C1=CC=C2C(=NC3(CCCCC3)N2O)C1=NC1CCCCC1,13.2,5.0,11.7,-8.3,48.4*,-37.3
Cc1cccc(-c2oc(C)c(C)[n+]2[O-])c1,-11.6,-2.0,16.2,72.5*,-1.6,26.3
COC(=O)/C(=C/c1cn(C(C)=O)c2ccccc12)[N+](=O)[O-],2.4,/,61.0*,-2.6,-0.4,-7.9
O=C1c2cccnc2C(Nc2cccc(F)c2)N1Cc1ccco1 (centres undefined),-0.3,0.0,3.3,-8.3,-12.9,-24.0
O=C(Nc1ccccc1)c1ccc2ccccc2n1,-0.9,-1.0,5.2,79.7*,-7.3,-4.2
COC(=O)c1ccccc1NC(=O)CSCC(=O)Nc1ccc(F)cc1,9.1,-1.0,-2.6,6.0,-7.3,-26.4
Cc1ccc(-n2ncc(Cl)c2C(=O)NC2CC2)cc1,-0.6,-1.0,0.8,-5.4,-2.0,-1.8
COC(=O)c1cc(Nc2cc(C)c3c(O)cccc3n2)cc(C(=O)OC)c1,-6.4,/,56.2*,6.7,-21.1,-18.1
Cc1cc(C)n2nc3nc(N4CCCCC4)nc(-c4ccco4)c3c2n1,2.8,1.0,66.5*,0.6,-22.0,-23.2
Nc1ccc(N2CCCCC2)cc1N1CCCCC1,19.4,0.0,75.7*,67.6,16.2,-14.9
Cc1cccc(NC(=S)c2nc3ccccc3s2)c1,-0.3,-1.0,-41.1,-3.3,-4.7,103.2*
COc1cc(C(=O)NCC(=O)N/N=C/c2ccc(OC(=O)c3ccco3)cc2)cc(OC)c1OC,-0.3,-1.0,4.5,-6.4,-5.6,-114.9
CN1CCN(c2cc(-c3ccccc3)nc3cc(-c4ccc(F)cc4)nn23)CC1,2.0,0.0,52.5*,-10.7,-17.8,6.1
COc1cc(S(=O)(=O)Nc2cccc(C)c2)ccc1NC(=O)c1ccncc1,-4.1,-4.0,12.3,-1.3,-6.8,94.6*
O=C(NNS(=O)(=O)c1ccccc1[N+](=O)[O-])c1cccc([N+](=O)[O-])c1,1.7,-5.0,15.0,3.2,9.8,-51.1
